# ± gives the standard deviation.
# What was measured:
# Experiment in all cases: peptide microarray binding signal (635 nm), min-max normalized on array (fraction of array maximum); higher = stronger binding
# Settings in all cases: peptide region: H3 1-13
# [1] = biological target: T1, HaloTag-ATRX ADD domain (163-292)
# T1 chain: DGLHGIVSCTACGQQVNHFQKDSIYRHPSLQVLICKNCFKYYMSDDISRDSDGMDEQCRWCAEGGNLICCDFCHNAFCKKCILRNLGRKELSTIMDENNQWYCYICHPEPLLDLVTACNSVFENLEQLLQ
# Procedure: (§1)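 Histone 13-mer peptides were synthesized as cellulose conjugates with a C-terminal 20-atom PEG linker and printed in triplicate on nitrocellulose. The sequence given is the unmodified backbone; PTMs (Kme1/2/3, Kac, Sph/Tph, Rme/Rme2a/Rme2s, Rcit) are listed in the label and the 'peptide modifications' condition. Slides were probed at 4 °C for 1 h with biotin-labelled (HQ)5-HaloTag reader fusions (ATRX-ADD, ING2-PHD) then streptavidin-Alexa647, or with rabbit histone antibodies then anti-rabbit Alexa647. The mean 635 nm signal of the triplicate spots was scaled 0-1 between the lowest and highest values on each array.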
# [2] = biological target: HaloTag-ING2 PHD (mouse Ing2 200-280)
# Procedure: as §1
# [3] = biological target: anti-H3K4me3 antibody ab8580
# Procedure: as §1
# [4] = biological target: anti-H3K9me3 antibody ab8898
# Procedure: as §1
# [5] = peptide modifications: H3K4me2 H3K9me1, binder concentration: 1:2,000 dilution
# [6] = peptide modifications: H3K4me2 H3K9me1, binder concentration: 1:10,000 dilution
# [7] = peptide modifications: H3K4me2, binder concentration: 1:2,000 dilution
# [8] = peptide modifications: H3K4me2, binder concentration: 1:10,000 dilution
# [9] = peptide modifications: H3K4me1 H3K9me3, binder concentration: 1:2,000 dilution
# [10] = peptide modifications: H3K4me1 H3K9me3, binder concentration: 1:10,000 dilution
# [11] = peptide modifications: H3K4me3 H3K9me2, binder concentration: 1:2,000 dilution
# [12] = peptide modifications: H3K4me3 H3K9me2, binder concentration: 1:10,000 dilution
# [13] = peptide modifications: H3K4me3 H3K9me1, binder concentration: 1:2,000 dilution
# [14] = peptide modifications: H3K4me3 H3K9me1, binder concentration: 1:10,000 dilution
# [15] = peptide modifications: H3K4me2 H3K9me2, binder concentration: 1:2,000 dilution
# [16] = peptide modifications: H3K4me2 H3K9me2, binder concentration: 1:10,000 dilution
# [17] = peptide modifications: H3K4me2 H3K9me3, binder concentration: 1:2,000 dilution
# [18] = peptide modifications: H3K4me2 H3K9me3, binder concentration: 1:10,000 dilution
# [19] = peptide modifications: H3K4me3, binder concentration: 1:2,000 dilution
# [20] = peptide modifications: H3K4me3, binder concentration: 1:10,000 dilution
# [21] = peptide modifications: H3K9me1, binder concentration: 1:2,000 dilution
# [22] = peptide modifications: H3K9me1, binder concentration: 1:10,000 dilution
# [23] = peptide modifications: H3K4me1 H3T6ph, binder concentration: 1:2,000 dilution
# [24] = peptide modifications: H3K4me1 H3T6ph, binder concentration: 1:10,000 dilution
binder,measurement,setting,value
ARTKQTARKSTGG [H3 1-13 A R T Kme2 Q T A R Kme S T G G],peptide microarray binding signal,"[1]; peptide modifications: H3K4me2 H3K9me1, binder concentration: 50 nM",0.0128 ± 0.00075
same,peptide microarray binding signal,"[1]; peptide modifications: H3K4me2 H3K9me1, binder concentration: 500 nM",0.0286 ± 0.0013
same,peptide microarray binding signal,"[2]; peptide modifications: H3K4me2 H3K9me1, binder concentration: 10 nM",0.656 ± 0.061
same,peptide microarray binding signal,"[2]; peptide modifications: H3K4me2 H3K9me1, binder concentration: 100 nM",0.43 ± 0.13
same,peptide microarray binding signal,[3]; [5],0.365 ± 0.067
same,peptide microarray binding signal,[3]; [6],0.152 ± 0.018
same,peptide microarray binding signal,[4]; [5],0.00797 ± 0.0012
same,peptide microarray binding signal,[4]; [6],0.00398 ± 0.00019
ARTKQTARKSTGG [H3 1-13 A R T Kme2 Q T A R K S T G G],peptide microarray binding signal,"[1]; peptide modifications: H3K4me2, binder concentration: 50 nM",0.00564 ± 0.00013
same,peptide microarray binding signal,"[1]; peptide modifications: H3K4me2, binder concentration: 500 nM",0.0118 ± 0.00057
same,peptide microarray binding signal,"[2]; peptide modifications: H3K4me2, binder concentration: 10 nM",0.0623 ± 0.0073
same,peptide microarray binding signal,"[2]; peptide modifications: H3K4me2, binder concentration: 100 nM",0.0581 ± 0.0074
same,peptide microarray binding signal,[3]; [7],0.03 ± 0.01
same,peptide microarray binding signal,[3]; [8],0.0164 ± 0.0011
same,peptide microarray binding signal,[4]; [7],0.00156 ± 0.00023
same,peptide microarray binding signal,[4]; [8],0.00115 ± 2e-05
ARTKQTARKSTGG [H3 1-13 A R T Kme Q T A R Kme3 S T G G],peptide microarray binding signal,"[1]; peptide modifications: H3K4me1 H3K9me3, binder concentration: 50 nM",0.253 ± 0.034
same,peptide microarray binding signal,"[1]; peptide modifications: H3K4me1 H3K9me3, binder concentration: 500 nM",0.336 ± 0.03
same,peptide microarray binding signal,"[2]; peptide modifications: H3K4me1 H3K9me3, binder concentration: 10 nM",0.335 ± 0.065
same,peptide microarray binding signal,"[2]; peptide modifications: H3K4me1 H3K9me3, binder concentration: 100 nM",0.547 ± 0.039
same,peptide microarray binding signal,[3]; [9],0.243 ± 0.018
same,peptide microarray binding signal,[3]; [10],0.101 ± 0.049
same,peptide microarray binding signal,[4]; [9],0.4 ± 0.096
same,peptide microarray binding signal,[4]; [10],0.275 ± 0.034
ARTKQTARKSTGG [H3 1-13 A R T Kme3 Q T A R Kme2 S T G G],peptide microarray binding signal,"[1]; peptide modifications: H3K4me3 H3K9me2, binder concentration: 50 nM",0.0174 ± 0.00053
same,peptide microarray binding signal,"[1]; peptide modifications: H3K4me3 H3K9me2, binder concentration: 500 nM",0.0402 ± 0.003
same,peptide microarray binding signal,"[2]; peptide modifications: H3K4me3 H3K9me2, binder concentration: 10 nM",0.735 ± 0.11
same,peptide microarray binding signal,"[2]; peptide modifications: H3K4me3 H3K9me2, binder concentration: 100 nM",0.869 ± 0.12
same,peptide microarray binding signal,[3]; [11],0.929 ± 0.063
same,peptide microarray binding signal,[3]; [12],0.889 ± 0.23
same,peptide microarray binding signal,[4]; [11],0.11 ± 0.025
same,peptide microarray binding signal,[4]; [12],0.0347 ± 0.004
ARTKQTARKSTGG [H3 1-13 A R T Kme3 Q T A R Kme S T G G],peptide microarray binding signal,"[1]; peptide modifications: H3K4me3 H3K9me1, binder concentration: 50 nM",0.0117 ± 0.0004
same,peptide microarray binding signal,"[1]; peptide modifications: H3K4me3 H3K9me1, binder concentration: 500 nM",0.025 ± 0.0009
same,peptide microarray binding signal,"[2]; peptide modifications: H3K4me3 H3K9me1, binder concentration: 10 nM",0.411 ± 0.074
same,peptide microarray binding signal,"[2]; peptide modifications: H3K4me3 H3K9me1, binder concentration: 100 nM",0.338 ± 0.07
same,peptide microarray binding signal,[3]; [13],0.484 ± 0.13
same,peptide microarray binding signal,[3]; [14],0.592 ± 0.25
same,peptide microarray binding signal,[4]; [13],0.108 ± 0.018
same,peptide microarray binding signal,[4]; [14],0.0413 ± 0.0047
ARTKQTARKSTGG [H3 1-13 A R T Kme2 Q T A R Kme2 S T G G],peptide microarray binding signal,"[1]; peptide modifications: H3K4me2 H3K9me2, binder concentration: 50 nM",0.0279 ± 0.0029
same,peptide microarray binding signal,"[1]; peptide modifications: H3K4me2 H3K9me2, binder concentration: 500 nM",0.0628 ± 0.0034
same,peptide microarray binding signal,"[2]; peptide modifications: H3K4me2 H3K9me2, binder concentration: 10 nM",0.766 ± 0.063
same,peptide microarray binding signal,"[2]; peptide modifications: H3K4me2 H3K9me2, binder concentration: 100 nM",0.786 ± 0.077
same,peptide microarray binding signal,[3]; [15],0.408 ± 0.12
same,peptide microarray binding signal,[3]; [16],0.343 ± 0.15
same,peptide microarray binding signal,[4]; [15],0.0325 ± 0.0041
same,peptide microarray binding signal,[4]; [16],0.0104 ± 0.00076
ARTKQTARKSTGG [H3 1-13 A R T Kme2 Q T A R Kme3 S T G G],peptide microarray binding signal,"[1]; peptide modifications: H3K4me2 H3K9me3, binder concentration: 50 nM",0.133 ± 0.011
same,peptide microarray binding signal,"[1]; peptide modifications: H3K4me2 H3K9me3, binder concentration: 500 nM",0.21 ± 0.019
same,peptide microarray binding signal,"[2]; peptide modifications: H3K4me2 H3K9me3, binder concentration: 10 nM",1 ± 0.17
same,peptide microarray binding signal,"[2]; peptide modifications: H3K4me2 H3K9me3, binder concentration: 100 nM",1 ± 0.088
same,peptide microarray binding signal,[3]; [17],0.491 ± 0.058
same,peptide microarray binding signal,[3]; [18],0.325 ± 0.12
same,peptide microarray binding signal,[4]; [17],0.429 ± 0.054
same,peptide microarray binding signal,[4]; [18],0.369 ± 0.044
ARTKQTARKSTGG [H3 1-13 A R T Kme3 Q T A R K S T G G],peptide microarray binding signal,"[1]; peptide modifications: H3K4me3, binder concentration: 50 nM",0.00868 ± 0.00032
same,peptide microarray binding signal,"[1]; peptide modifications: H3K4me3, binder concentration: 500 nM",0.0201 ± 0.0038
same,peptide microarray binding signal,"[2]; peptide modifications: H3K4me3, binder concentration: 10 nM",0.383 ± 0.2
same,peptide microarray binding signal,"[2]; peptide modifications: H3K4me3, binder concentration: 100 nM",0.232 ± 0.072
same,peptide microarray binding signal,[3]; [19],0.596 ± 0.33
same,peptide microarray binding signal,[3]; [20],0.549 ± 0.54
same,peptide microarray binding signal,[4]; [19],0.0584 ± 0.025
same,peptide microarray binding signal,[4]; [20],0.0227 ± 0.011
ARTKQTARKSTGG [H3 1-13 A R T K Q T A R Kme S T G G],peptide microarray binding signal,"[1]; peptide modifications: H3K9me1, binder concentration: 50 nM",0.0276 ± 0.00028
same,peptide microarray binding signal,"[1]; peptide modifications: H3K9me1, binder concentration: 500 nM",0.0642 ± 0.0027
same,peptide microarray binding signal,"[2]; peptide modifications: H3K9me1, binder concentration: 10 nM",0.0068 ± 0.00044
same,peptide microarray binding signal,"[2]; peptide modifications: H3K9me1, binder concentration: 100 nM",0.0424 ± 0.0055
same,peptide microarray binding signal,[3]; [21],0.00068 ± 2.9e-05
same,peptide microarray binding signal,[3]; [22],0.000628 ± 6.7e-06
same,peptide microarray binding signal,[4]; [21],0.00122 ± 7.3e-05
same,peptide microarray binding signal,[4]; [22],0.00098 ± 4.6e-05
ARTKQTARKSTGG [H3 1-13 A R T Kme Q Tph A R K S T G G],peptide microarray binding signal,"[1]; peptide modifications: H3K4me1 H3T6ph, binder concentration: 50 nM",0.00661 ± 0.00014
same,peptide microarray binding signal,"[1]; peptide modifications: H3K4me1 H3T6ph, binder concentration: 500 nM",0.0257 ± 0.00052
same,peptide microarray binding signal,"[2]; peptide modifications: H3K4me1 H3T6ph, binder concentration: 10 nM",0.087 ± 0.04
same,peptide microarray binding signal,"[2]; peptide modifications: H3K4me1 H3T6ph, binder concentration: 100 nM",0.211 ± 0.02
same,peptide microarray binding signal,[3]; [23],0.00296 ± 0.00042
same,peptide microarray binding signal,[3]; [24],0.00194 ± 0.00011
same,peptide microarray binding signal,[4]; [23],0.00414 ± 0.00036
same,peptide microarray binding signal,[4]; [24],0.00259 ± 0.00028
